# Results taken from ChEMBL document CHEMBL3988442, “University of Dundee, Small-Polar-MMV Screening Library” (2021).
# About 1,000 (1.4%) of roughly 69,000 compounds showed an effect of 50% or more. Only a selection was taken, and strong results are over-represented in it overall.
# Test system: Leishmania donovani
# Assay: Leishmania intramacrophage assay
# Type: functional, organism-based
# Set-up: scale not given: in the data most compounds retested in dose-response had high values
smiles,measurement,setting,value
CCOCCC(=O)N(C)Cc1noc(C(C)C)n1,Percent Effect,"30.3 µM, […]",0.5615%
COc1cccc(OCC2CCCN(C(=O)c3ncc(F)cc3F)C2)c1 (centres undefined),Percent Effect,"30.3 µM, […]",9.755%
Cc1ccc(-c2cnnc(N3CCCC3c3nonc3C)n2)o1 (centres undefined),Percent Effect,"30.3 µM, […]",17.41%
Cc1ccc(OCC(=O)Nc2ncccc2OC(F)F)cc1,Percent Effect,"30.3 µM, […]",23.14%
Cc1ccc(C(=O)NCCCNc2ccc(C(F)(F)F)cn2)cc1,Percent Effect,30 µM,23.85%
Cc1noc(CN2CCN(C(=O)N(C)C)CC2)n1,Percent Effect,30 µM,8.701%
COc1cccc2c1OCC(NC(=O)NCCC(N)=O)C2 (centres undefined),Percent Effect,"30.3 µM, […]",-3.86%
CC1CCC(NCCCN2CCOCC2)CC1 (centres undefined),Percent Effect,"30.3 µM, […]",41.59%
Cc1ccc(C)c(-n2ncc(C(=O)NCC3COC(C)(C)O3)c2N)c1 (centres undefined),Percent Effect,"30.3 µM, […]",6.712%
CC1CCN(c2ccc(CNC(=O)NCCn3ccnc3)cn2)CC1,Percent Effect,"30.3 µM, […]",-10.4%
c1csc(CN2CCCN(c3ccc(Cn4ccnc4)cn3)CC2)c1,Percent Effect,"30.3 µM, […]",43.35%
CN(CC1CCN(c2ccccc2)C1)c1ccc(Cn2ccnc2)cn1 (centres undefined),Percent Effect,"30.3 µM, […]",-5.433%
Fc1ccc(N2CCCN(c3ccc(Cn4ccnc4)cn3)CC2)cc1,Percent Effect,"30.3 µM, […]",41.56%
OC1CCN(C2CCN(c3ccc(Cn4ccnc4)cn3)CC2)CC1,Percent Effect,"30.3 µM, […]",61.02%
c1cn(Cc2ccc(N3CCCN(C4CCCC4)CC3)nc2)cn1,Percent Effect,"30.3 µM, […]",60.72%
CC(=O)NC1CCN(C(=O)c2cnc(COc3ccccc3)nc2O)C1 (centres undefined),Percent Effect,"30.3 µM, […]",6.861%
Cc1ccc(CN2CCc3onc(COc4cccnc4)c3C2)s1.O=C(O)C(F)(F)F.O=C(O)C(F)(F)F,Percent Effect,"30.3 µM, […]",-45.52%
O=S(=O)(NCc1ccnc(-n2ccnc2)c1)c1cncc(Cl)c1,Percent Effect,"30.3 µM, […]",-18.27%
COCCNC(=O)Cn1cc(OCc2ccc(F)cc2)c(=O)cc1CO,Percent Effect,"30.3 µM, […]",27.19%
Cc1nnc(N2CC[C@@H](OCC3CC3)[C@@H](Cc3ccccc3)C2)s1.O=C(O)C(F)(F)F,Percent Effect,"30.3 µM, […]",35.34%
Cc1nnc(N2CC[C@H](OCC3CC3)[C@@H](Cc3ccccc3)C2)s1.O=C(O)C(F)(F)F,Percent Effect,"30 µM, 30.03 µM",51.69%
CO[C@@H]1CCN(c2nnc(C)s2)C[C@@H]1Cc1ccccc1.O=C(O)C(F)(F)F,Percent Effect,"30.3 µM, […]",9.959%
O=C(Nc1cnccn1)[C@@H]1COC[C@H]2CN(C3CCC3)C[C@H]21.O=C(O)C(F)(F)F,Percent Effect,"30.3 µM, […]",-10.65%
CCc1nnc(Nc2cccc(C3CCN(CCO)CC3)n2)s1,Percent Effect,"30 µM, 30.03 µM",20.13%
